Compound activity as filed in PubChem.
VLA-4 inh: inhibition in human VLA-4 binding assay, primary screen, VLA-4 allosteric modulator project, MLPCN library, flow cytometry, VLA-4 expressing cells | ligand binding flow cytometry | 330,000 tested, 0.2% active | Integrin alpha-4 (Homo sapiens), P13612 | inhibition, % (about 7 µM as worked out from the volumes in the protocol); in the data active = inhibition above about 50%
Yeast superoxide: reduction of superoxide in aged yeast, primary screen, HTS | 330,000 tested, 0.18% active | superoxide response (% of plate mean), % at 10 µM | S. cerevisiae aged cells, superoxide DHE fluorescence; hits give low values;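 active = superoxide response under a set limit, about three screen SD below normal, cut at about 65% in these data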;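 note: yeast aged for seven days with compound at 30 °C before DHE staining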
Platelet DG rel: inhibitors of platelet dense granule secretion, primary screen, cell-based, MLPCN, human platelets; human platelet-rich plasma, SFLLRN dense granule ATP release, luminescence; inhibition, %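 (compounds screened at 7.5 µM in platelet-rich plasma)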; 300,000 tested, 0.22% active; AID 1663, 2009;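 active = mean replicate score, as percent of positive control, at or above 50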
ABCB6 inh MLPCN: ABCB6 transporter inhibitors, primary screen, K562-ABCB6 cells, flow cytometry, MLPCN library. ATP-binding cassette sub-family B member 6 (Homo sapiens), Q9NP58. K562-ABCB6 porphyrin accumulation, 1 h; hits give low values. fluorescence ratio to DMSO, % at 10 µM. 360,000 tested, 0.19% active. AID 602162, 2011;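 active = fluorescence ratio to DMSO below 75%, the collection mean minus 3 SD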;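 note: signal is porphyrin accumulated inside mitochondria; lower ratio means ABCB6 inhibition with less porphyrin fluorescence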
Target sequence (Q9NP58 whole entry, looked up): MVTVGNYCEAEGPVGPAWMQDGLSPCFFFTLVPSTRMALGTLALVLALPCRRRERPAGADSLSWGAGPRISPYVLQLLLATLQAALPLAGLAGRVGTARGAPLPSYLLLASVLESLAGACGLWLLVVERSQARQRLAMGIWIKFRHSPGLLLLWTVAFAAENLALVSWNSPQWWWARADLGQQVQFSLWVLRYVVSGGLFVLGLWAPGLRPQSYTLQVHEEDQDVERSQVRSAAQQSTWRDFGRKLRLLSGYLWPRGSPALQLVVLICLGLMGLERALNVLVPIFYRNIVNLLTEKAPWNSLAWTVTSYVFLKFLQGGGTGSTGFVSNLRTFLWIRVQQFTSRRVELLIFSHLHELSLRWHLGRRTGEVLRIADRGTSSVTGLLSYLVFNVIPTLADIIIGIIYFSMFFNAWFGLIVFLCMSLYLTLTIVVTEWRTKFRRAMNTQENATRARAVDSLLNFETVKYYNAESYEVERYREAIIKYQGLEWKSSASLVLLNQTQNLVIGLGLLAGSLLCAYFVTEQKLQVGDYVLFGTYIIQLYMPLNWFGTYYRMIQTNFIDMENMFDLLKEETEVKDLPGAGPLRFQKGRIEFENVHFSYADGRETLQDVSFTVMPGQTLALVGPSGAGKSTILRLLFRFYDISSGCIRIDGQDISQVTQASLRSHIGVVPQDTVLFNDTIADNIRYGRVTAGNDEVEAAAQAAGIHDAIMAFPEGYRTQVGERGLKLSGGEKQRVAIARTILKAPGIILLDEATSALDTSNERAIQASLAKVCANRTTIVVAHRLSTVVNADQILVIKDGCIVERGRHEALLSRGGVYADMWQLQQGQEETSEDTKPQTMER
SKN-1 block: suppressors of acrylamide-induced Pgst-4::GFP reporter in worms, primary screen, SKN-1 inhibitor project, whole organism, uHTS, GFP/RFP fluorescence ratio, strain VP596. C. elegans VP596 Pgst-4::GFP/RFP ratio, 24 h. inhibition, % at 21.8 µM. AID 624304, 2012. 360,000 tested, 0.49% active;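 active = interference check ratio from 0.5 to 1.5 plus GFP to RFP signal ratio inhibition reaching or exceeding a fixed threshold, cut at about 30% in these data, passing the limit was not always enough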
VLA-4 mod pick: retest of VLA-4 allosteric modulators, confirmation, cell-based, cherry-picked plates, U937, HUTS-21 LIBS antibody; shares compounds with VLA-4 inh; U937 cells, HUTS-21 LIBS mAb binding, flow cytometry; LDV ligand present at threefold Kd; inhibition, % at 6.7 µM; 1,300 tested, 2% active; in the data active = inhibition above about 40%
Superoxide pick: superoxide lowering in aged yeast cells, confirmation, cherry picked compounds. shares compounds with Yeast superoxide. S. cerevisiae aging, superoxide DHE fluorescence; hits give low values. superoxide response (% of plate), % at 10 µM. 850 tested, 1% active;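 active = superoxide signal below 65% of the plate average of sample wells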;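 note: cells aged with compound for 7 days at 30 degrees C before staining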
DHE fluor count: DHE quenching or ROS scavenging interference in aged yeast, artefact control for yeast caloric restriction mimetic project, S. cerevisiae BY4741, flow cytometry; shares compounds with Yeast superoxide; DHE fluorescence; hits give low values; fluorescence response, % at 10 µM; 850 tested, under 10 active;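 active = fluorescence response below 15%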;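 note: lower means stronger quenching of DHE signal or ROS scavenging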
ABCB6 inh CP1: ABCB6 transporter inhibitors, confirmation, K562-ABCB6 cells, flow cytometry, cherry pick 1 | shares compounds with ABCB6 inh MLPCN | K562-ABCB6 porphyrin accumulation, 1 h; hits give low values | ratio response (% of DMSO), % at 10 µM | 700 tested, under 10 active;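 active = repeat-averaged ratio response below 75% of DMSO, the collection mean minus 3 SD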;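 note: median porphyrin fluorescence at 575 nm with 488 nm excitation from mitochondria; lower ratio means less porphyrin signal so ABCB6 inhibition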
Of the large screens only hits and unclear results are named; the others gave an inactive call (follow-up assays come after a bar, where shown). Hits are enriched below; roughly 1.2% of the tested compounds scored in any of these assays.

CSCCC(c1nc2ccccc2[nH]1)n1c(-c2ccc3ncccc3c2)nc2ccccc21 (stereo unspecified)	none (no result: VLA-4 inh, Yeast superoxide, Platelet DG rel, ABCB6 inh MLPCN)
COc1ccc(C(=O)C[C@@H]2OC[C@H](C(C)C)N2S(=O)(=O)c2ccc(C)cc2)cc1OC	none (no result: VLA-4 inh, Yeast superoxide, Platelet DG rel, ABCB6 inh MLPCN)
CC1CCCCN1S(=O)(=O)c1ccc(N(C(=O)c2cnccn2)C(C(=O)NC2CCCC2)c2cccs2)cc1 (stereo unspecified)	ABCB6 inh MLPCN 70.0 | VLA-4 mod pick inactive | ABCB6 inh CP1 inactive
O=C(Nc1cccnc1)c1cc(-c2ccc(F)cc2)on1	none
C[C@@H](C(=O)OCC(=O)NCCc1ccc(S(N)(=O)=O)cc1)N1C(=O)C2CCCCC2C1=O (stereo partly specified)	Yeast superoxide 65 | Superoxide pick inactive | DHE fluor count inactive
CC(C)n1[nH]c2ccccc2c1=O	none (no result: VLA-4 inh, Yeast superoxide, Platelet DG rel)
O=C(CNCC(=O)Nc1ccc(F)c(F)c1F)Nc1ccc(F)c(F)c1F	Yeast superoxide 65 | Superoxide pick inactive | DHE fluor count inactive
CCOC(=O)C1=C(COC(=O)c2cc([N+](=O)[O-])ccc2Cl)NC(=O)NC1C (stereo unspecified)	none (no result: VLA-4 inh, Yeast superoxide, Platelet DG rel)
COc1ccc(C2(c3ccc(OC(C)=O)cc3OC(C)=O)CC(c3ccccc3)NC(=S)N2)cc1 (stereo unspecified)	Yeast superoxide 61 | Superoxide pick inactive | DHE fluor count inactive
C/C(N)=C(/C#N)C(=O)COC(=O)C1CCN(S(=O)(=O)c2cccs2)CC1	none (no result: Platelet DG rel) | ABCB6 inh CP1 inactive
O=C(O)c1c(C(=O)O)c(-c2ccc(F)cc2)n2c1CCC2	none | VLA-4 mod pick inactive
CCC(CO)Nc1ccn2nc(-c3cccs3)cc2n1 (stereo unspecified)	none (no result: VLA-4 inh, Yeast superoxide, Platelet DG rel)
CN1CC(=O)Nc2ccc(Br)cc2C1=O	VLA-4 inh 52.2, Yeast superoxide 64.9 | VLA-4 mod pick inactive | Superoxide pick inactive | DHE fluor count inactive
CC1(C(=O)NS(=O)(=O)c2cccc(OC(F)F)c2)CCN1C(=O)c1cccc(F)c1 (stereo unspecified)	none (no result: VLA-4 inh, Yeast superoxide, Platelet DG rel)
COc1ccc(NC(=S)N2CCC(NC(=O)c3ccc(F)cc3)CC2)cc1	none
Cc1cc(C)c(S(=O)(=O)Nc2ccc(O)cc2)c(C)c1	none | Superoxide pick inactive | DHE fluor count inactive
O=C(O)CCc1ccc(S(=O)(=O)N2CCOCC2)cc1	none
COc1ccc(CN2C(=O)C(CC(=O)NC3CCCC3)CC(C(=O)N3CCOCC3)=C2C)cc1 (stereo unspecified)	none (no result: VLA-4 inh, Yeast superoxide, Platelet DG rel)
CC(/C=N/N1CCN(c2ccccc2)CC1)=C\c1ccco1	none
CCCCNC(=O)c1ccc2nc(CC)c(N(CC)CCOC)n2c1	none (no result: VLA-4 inh, Yeast superoxide, Platelet DG rel)
CCOc1cc(C(N)=O)cc(OCC)c1OCC	none
Cc1ccc(-c2nnc(N)s2)cc1	ABCB6 inh MLPCN 69.0 | VLA-4 mod pick inactive | ABCB6 inh CP1 inactive
CCN(Cc1ccccc1)S(=O)(=O)c1ccc(C(=O)Nc2nnc(C)o2)cc1	none | Superoxide pick inactive | DHE fluor count inactive
CC1(C(=O)NCc2cccc3ccccc23)CCN1Cc1ccccc1OC(F)F (stereo unspecified)	none (no result: VLA-4 inh, Yeast superoxide, Platelet DG rel)
